The structures appear in SMILES notation. Values without a mark were called inactive. Inconclusive results are not listed. Active and inactive are the calls of the source. Unless noted, calls follow the shape of the dose curve; as a rule, active = well fitted curve in the direction sought with a large enough effect; inconclusive = small, poorly fitted or top-dose-only effect, or another doubt; inactive = no such curve, though single readings can be large; an effect the other way counts as inactive or inconclusive.

Assay [1] concerns the target Cytochrome P450 3A4 (Homo sapiens) (UniProt P08684). Kind of assay: qHTS Assay for Inhibitors and Substrates of Cytochrome P450 3A4 (AID 884). Also: series mostly up to about 57 µM; % is scaled to controls: 0 for no effect and ±100 for the full control effect; nearly all actives have a fitted effect of over 50% in size. The essentials:
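20 nM human CYP3A4 with 25 uM Luciferin-PPXE (at KM) in 200 mM KPO4, preincubated 10 min with compound; NADPH regeneration started a 60 min RT reaction. Luciferin detected by luminescence, normalized to 57 uM ketoconazole as full inhibition.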
(Quantitative high-throughput screening tests each substance at several concentrations.)

The nature of assay [2]: Cell Viability - LYMP2-004 (AID 966).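 Also: plate controls were DMSO only for no effect and tetraoctylammonium bromide control for full effect; nearly all actives have a fitted effect of over 65% in size.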 In a few lines: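 Acute toxicity is scored as a concentration-dependent drop in intracellular ATP, quantified by luciferase luminescence, in human lymphoblastoid cells exposed to compound for 24 hr. AC50 derives from Hill-equation modelling.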
Assay [3] in a line: Cell Viability - LYMP2-009 (AID 968).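 Also: series mostly up to about 92 µM; cells exposed to compound for 24 h at 37 °C; 0% = DMSO alone and the full-kill end = tetraoctylammonium bromide at 92 µM; nearly all actives have a fitted effect of over 55% in size.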
A short description of assay [4]: Cell Viability - LYMP2-010 (AID 981).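 Also: cells exposed to compound for 24 hours at 37 °C; % is scaled to controls: 0 for no effect and ±100 for the full control effect; nearly all actives have a fitted effect of over 55% in size.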 In a few lines: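 Acute toxicity is scored as a concentration-dependent loss of cellular ATP in human lymphoblastoid cells after 24 hr compound exposure in complete medium. Tetraoctylammonium bromide is the positive control.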
Assay [5] is described as follows: Cell Viability - LYMP2-012 (AID 982).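 Also: cellular ATP by luciferase luminescence where a drop means cytotoxicity; cells exposed to compound for one day before reading; 0% = DMSO only and full loss = 92 µM tetraoctylammonium bromide; nearly all actives have a fitted effect of over 55% in size.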
Assay [6] concerns the target Estrogen receptor (Homo sapiens) (UniProt P03372). Nature of the assay: qHTS assay for small molecule antagonists of estrogen receptor alpha signaling (AID 588513; active = well fitted curve in the direction sought with a large enough effect in the signal ratio, with a control signal flat, not every such curve was filed as active; the % refers to the signal ratio; also: % is scaled to controls: 0 for no effect and ±100 for the full control effect). The essentials:
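Fluorescence from CCF4 substrate after 2 h at room temperature gave reporter activity; cells had been exposed to compound and 0.5nM 17-beta-estradiol for 18 h at 37 C. Hill-equation fitting yielded IC50 and maximal response.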

Assay [7] has the same target. Nature of the assay: qHTS assay for small molecule agonists of estrogen receptor alpha signaling (AID 588514; calls by dose curve;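 also: 0% = vehicle only and 100% = reference agonist; nearly all actives have a fitted effect of over 70% in size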). In a few lines: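 Reporter-gene assay. […] controls beta-lactamase in HEK 293 GripTite cells; after 18 hrs with compound, CCF4 substrate is added for 2 hrs and fluorescence is read.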
In assay [8] the target is Glucocorticoid receptor (Homo sapiens) (UniProt P04150). Kind of assay: qHTS assay for small molecule antagonists of glucocorticoid receptor signaling (AID 588533; active = well fitted inhibition curve with a large enough effect in the signal ratio, with a control signal flat, not every such curve was filed as active; the % refers to the signal ratio;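 also: cells stimulated with 2 nM dexamethasone as agonist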; also: potency is read from the fitted curve at half-maximal effect). The essentials:
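Antagonist-mode qHTS: compound titrations added to GRE-bla HeLa cells, then dexamethasone 2 nM final; 18 h, 37 C. CCF4 FRET fluorescence normalized to dexamethasone and DMSO; IC50 from Hill fit.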

Assay [9] deals with Peroxisome proliferator-activated receptor gamma (Homo sapiens) (UniProt P37231). Kind of assay: qHTS assay for small molecule agonists of peroxisome proliferator-activated receptor gamma signaling (AID 588536; active = well fitted curve in the direction sought with a large enough effect in the signal ratio, with a control signal flat, not every such curve was filed as active; the % refers to the signal ratio;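 also: 0% = DMSO basal wells and 100% = rosiglitazone at 2 µM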). In a few lines:
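HEK293 UAS-bla reporter line, 1% charcoal/dextran FBS; titration, 16 h, 37 C; CCF4 loading 2 h RT; fluorescence 460/530 nm. Normalized to rosiglitazone 2 uM = 100%, DMSO = 0%.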

For assay [10], the target named is Thyroid hormone receptor beta (Homo sapiens) (UniProt P10828). Nature of the assay: qHTS assay for small molecule agonists of thyroid hormone receptor beta signaling (AID 588545; calls by dose curve). In a few lines: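 Agonist-mode beta-lactamase reporter assay, HEK 293 cells, 2% charcoal/dextran FBS; cells plated 4 hrs, compound 18 hrs at 37 C, CCF4 2 hrs RT. Normalized to 10 nM T3 (100%) and DMSO (0%); Hill fit gives EC50, efficacy.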
Thyroid hormone receptor beta (Homo sapiens), sequence (P10828 whole entry, looked up): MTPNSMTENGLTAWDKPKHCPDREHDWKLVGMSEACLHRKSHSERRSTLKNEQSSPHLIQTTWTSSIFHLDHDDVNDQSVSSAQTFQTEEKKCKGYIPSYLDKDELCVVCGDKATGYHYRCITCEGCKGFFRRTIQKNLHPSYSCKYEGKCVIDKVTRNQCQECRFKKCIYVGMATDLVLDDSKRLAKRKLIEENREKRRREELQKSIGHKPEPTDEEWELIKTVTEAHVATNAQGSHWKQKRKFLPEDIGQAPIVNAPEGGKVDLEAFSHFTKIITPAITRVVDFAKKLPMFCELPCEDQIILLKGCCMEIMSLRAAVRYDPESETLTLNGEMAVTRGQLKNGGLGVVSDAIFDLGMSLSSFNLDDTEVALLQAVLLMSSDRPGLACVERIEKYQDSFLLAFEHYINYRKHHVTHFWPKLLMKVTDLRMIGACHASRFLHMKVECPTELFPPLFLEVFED

Assay [11] has the same target. Kind of assay: qHTS assay for small molecule antagonists of thyroid hormone receptor beta signaling (AID 588547; active = well fitted inhibition curve with a large enough effect in the signal ratio, with a control signal flat, not every such curve was filed as active; the % refers to the signal ratio;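 also: cells stimulated with 0.4 nM T3 agonist during compound exposure; series mostly up to about 77 µM; % is scaled to controls: 0 for no effect and ±100 for the full control effect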). To be noted: TR-UAS-bla HEK293, beta-lactamase ratio, antagonist mode, 18 h. In a few lines:
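TR-UAS-bla GripTite HEK293 cells in 2% charcoal/dextran FBS medium; compounds 0.59 nM to 92 uM with T3 at 0.4nM final, 18 h at 37 C. Beta-lactamase read by CCF4 fluorescence (460/530 nm); Hill fits gave IC50 and efficacy.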

A short description of assay [12]: qHTS assay for small molecule activators of the p53 signaling pathway (AID 651743; active = well fitted activation curve with a large enough effect in the signal ratio, not every such curve was filed as active; the % refers to the signal ratio; also: series mostly up to about 92 µM; % of control where 0% means no effect). The note with it: HCT-116 p53RE-bla, beta-lactamase FRET ratio, 16 h; activation: hits give high values. In a few lines:
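HCT-116 p53RE-bla, 4,000 cells/well; 5 h settle; cpd/DMSO 16 h, 37 C; LiveBLAzer B/G 2 h RT; fluorescence intensity.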

Assay [13] addresses Nuclear receptor ROR-gamma (Homo sapiens) (UniProt P51449). Nature of the assay: qHTS assay for small molecule antagonists of the retinoid-related orphan receptor gamma (ROR-gamma) signaling pathway (AID 651802). Also: nearly all actives have a fitted effect of over 60% in size. Also: potency is read from the fitted curve at half-maximal effect. The essentials:
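Antagonism is scored as a fall in luminescence from a RORE-luciferase reporter in CHO cells expressing ROR under a TET-inducible promoter, measured 16hr after doxycycline induction in the presence of compound.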

Assay [14] can be described thus: qHTS assay for small molecule antagonists of the retinoid-related orphan receptor gamma (ROR-gamma) signaling pathway - cell viability counter screen (AID 720652; active = well fitted curve in the direction sought with a large enough effect in the repeat runs; an effect the other way counts as inactive or inconclusive;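 also: series mostly up to about 92 µM; compound exposure lasted 16 hr before ATP read; % is scaled to controls: 0 for no effect and ±100 for the full control effect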). The essentials: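 Cytotoxicity is quantified via intracellular ATP (CellTiter-Glo luminescence) in doxycycline-induced CHO ROR response element-luciferase reporter cells treated with compound for 16 hr at 37 C, 5% CO2.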

Assay [15] deals with Nuclear receptor subfamily 1 group I member 2 (Rattus norvegicus) (UniProt Q9R1A7). Kind of assay: qHTS assay for small molecule activators of the rat pregnane X receptor (rPXR) signaling pathway (AID 651751; call rule not given here; also: 0% is about no effect). To be noted: rPXR reporter cells, luciferase (One-Glo), 24 h.
Nuclear receptor subfamily 1 group I member 2 (Rattus norvegicus), sequence (Q9R1A7 whole entry, looked up): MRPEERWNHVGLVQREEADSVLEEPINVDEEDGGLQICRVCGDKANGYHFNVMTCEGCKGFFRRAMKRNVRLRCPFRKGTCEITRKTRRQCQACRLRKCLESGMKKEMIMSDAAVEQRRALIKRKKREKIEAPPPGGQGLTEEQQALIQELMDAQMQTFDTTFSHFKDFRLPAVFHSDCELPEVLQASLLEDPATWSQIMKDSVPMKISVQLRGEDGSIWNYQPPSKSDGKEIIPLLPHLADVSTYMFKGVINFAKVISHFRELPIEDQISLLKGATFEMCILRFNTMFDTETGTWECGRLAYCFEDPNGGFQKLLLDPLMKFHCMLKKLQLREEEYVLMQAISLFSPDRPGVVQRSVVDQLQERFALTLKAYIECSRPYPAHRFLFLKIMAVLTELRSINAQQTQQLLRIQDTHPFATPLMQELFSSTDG
The nature of assay [16]: qHTS assay for small molecule activators of the human pregnane X receptor (PXR) signaling pathway (AID 720659; call rule not given here; also: 0% is about no effect).
The nature of assay [17]: MultiTox-Fluor Cytotoxicity Assay - LYMP1-001 - Live Cells (AID 947).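 Also: 0% = DMSO only and full inhibition = tetraoctylammonium bromide control.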
Assay [18] has as its target Glucocorticoid receptor (Homo sapiens) (UniProt P04150). Kind of assay: qHTS assay for small molecule agonists of glucocorticoid receptor signaling (AID 588532; active = well fitted curve in the direction sought with a large enough effect in the signal ratio, with a control signal flat; the % refers to the signal ratio;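 also: 100% = dexamethasone at 0.1 µM and 0% = DMSO only wells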). The note with it: HeLa MMTV-bla, beta-lactamase ratio, agonist, 18 h; hits give high values; percent of dexamethasone control, DMSO zero. The essentials: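 MMTV-bla HeLa beta-lactamase reporter cells in 1% charcoal/dextran FBS medium, compounds up to 92 uM for 18 h at 37 C, CCF4 readout; normalized to 0.1 uM dexamethasone (100%), EC50 and efficacy from Hill fits.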

The target of assay [19] is Peroxisome proliferator-activated receptor delta (Homo sapiens) (UniProt Q03181). Kind of assay: qHTS assay for small molecule agonists of peroxisome proliferator-activated receptor delta signaling (AID 588534; calls by dose curve;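 also: 0% = DMSO basal wells and 100% = positive control agonist at 10 µM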). In a few lines:
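Reporter cells were plated and held 5 hrs at 37 C before compounds were added. After 18 hrs at 37 C, CCF4 dye was loaded for 2 hrs at RT and fluorescence measured.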

For assay [20], the target named is Voltage-gated inwardly rectifying potassium channel KCNH2 (Homo sapiens) (UniProt Q12809). Nature of the assay: qHTS Assay for Small Molecule Inhibitors of the Human hERG Channel Activity (AID 588834).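 Also: top concentration of the series differs between compounds; % is scaled to controls: 0 for no effect and ±100 for the full control effect; lower thallium flux fluorescence means stronger hERG block; nearly all actives have a fitted effect of over 50% in size.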 In a few lines: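 hERG-BacMam U2OS, 2000 cells/well; 0.7X FluxOR loading 1 hr RT dark; cpd ~10 min 37 °C; stim buffer; FDSS fluorescence 2 min @ 1 s; AC50 Hill fit.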
Voltage-gated inwardly rectifying potassium channel KCNH2 (Homo sapiens), sequence (Q12809 whole entry, looked up): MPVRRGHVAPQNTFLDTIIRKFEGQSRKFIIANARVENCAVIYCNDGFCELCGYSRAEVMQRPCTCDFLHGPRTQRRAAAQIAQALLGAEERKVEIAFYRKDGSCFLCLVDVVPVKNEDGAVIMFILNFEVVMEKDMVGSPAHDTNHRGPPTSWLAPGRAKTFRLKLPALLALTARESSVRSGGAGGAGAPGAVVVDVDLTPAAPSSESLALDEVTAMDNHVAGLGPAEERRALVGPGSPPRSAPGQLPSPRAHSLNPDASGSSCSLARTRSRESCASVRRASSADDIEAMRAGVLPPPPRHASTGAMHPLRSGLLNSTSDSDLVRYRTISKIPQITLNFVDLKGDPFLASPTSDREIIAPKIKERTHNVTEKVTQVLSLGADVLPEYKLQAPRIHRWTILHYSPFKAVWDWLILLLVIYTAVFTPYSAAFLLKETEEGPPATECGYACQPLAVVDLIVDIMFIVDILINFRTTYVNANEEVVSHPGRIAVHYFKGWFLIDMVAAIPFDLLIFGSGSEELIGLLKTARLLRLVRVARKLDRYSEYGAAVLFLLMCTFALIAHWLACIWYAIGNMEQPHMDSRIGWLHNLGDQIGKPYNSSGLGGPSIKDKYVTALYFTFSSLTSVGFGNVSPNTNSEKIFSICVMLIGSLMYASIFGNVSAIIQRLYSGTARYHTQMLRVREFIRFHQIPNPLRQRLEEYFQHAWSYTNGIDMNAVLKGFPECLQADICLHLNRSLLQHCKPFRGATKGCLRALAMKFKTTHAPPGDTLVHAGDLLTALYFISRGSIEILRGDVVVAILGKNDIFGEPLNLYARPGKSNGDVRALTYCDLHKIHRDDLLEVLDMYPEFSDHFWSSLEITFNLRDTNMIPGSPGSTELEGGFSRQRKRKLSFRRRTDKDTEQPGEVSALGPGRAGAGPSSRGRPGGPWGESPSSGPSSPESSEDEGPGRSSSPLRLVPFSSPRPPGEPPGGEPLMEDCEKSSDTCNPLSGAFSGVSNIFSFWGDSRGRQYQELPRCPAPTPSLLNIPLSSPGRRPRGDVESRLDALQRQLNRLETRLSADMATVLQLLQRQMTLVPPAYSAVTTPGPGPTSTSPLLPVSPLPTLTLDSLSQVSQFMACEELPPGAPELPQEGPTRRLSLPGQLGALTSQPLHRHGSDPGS

Glucocorticoid receptor (Homo sapiens), sequence (P04150 whole entry, looked up): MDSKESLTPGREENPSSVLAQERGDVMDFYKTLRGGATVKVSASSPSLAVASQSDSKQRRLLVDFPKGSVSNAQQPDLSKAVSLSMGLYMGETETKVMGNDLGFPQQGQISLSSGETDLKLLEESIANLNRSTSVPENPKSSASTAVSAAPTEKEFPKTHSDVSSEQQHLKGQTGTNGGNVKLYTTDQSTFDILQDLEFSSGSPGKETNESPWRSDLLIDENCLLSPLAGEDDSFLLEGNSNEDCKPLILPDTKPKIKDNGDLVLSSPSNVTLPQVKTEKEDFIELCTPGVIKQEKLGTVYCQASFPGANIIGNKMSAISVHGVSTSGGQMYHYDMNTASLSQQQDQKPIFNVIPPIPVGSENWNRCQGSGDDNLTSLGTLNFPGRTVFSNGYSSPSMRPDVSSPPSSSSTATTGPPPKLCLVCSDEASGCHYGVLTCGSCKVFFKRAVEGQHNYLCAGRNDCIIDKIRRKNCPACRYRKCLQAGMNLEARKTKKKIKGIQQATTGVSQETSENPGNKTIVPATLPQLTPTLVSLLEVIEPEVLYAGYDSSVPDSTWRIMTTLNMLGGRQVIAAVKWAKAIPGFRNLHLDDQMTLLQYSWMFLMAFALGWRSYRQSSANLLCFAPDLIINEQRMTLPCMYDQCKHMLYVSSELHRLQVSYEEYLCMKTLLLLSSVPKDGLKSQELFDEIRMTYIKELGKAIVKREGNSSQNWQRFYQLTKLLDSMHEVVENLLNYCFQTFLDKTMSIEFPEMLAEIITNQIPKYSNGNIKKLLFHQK
Peroxisome proliferator-activated receptor delta (Homo sapiens), sequence (Q03181 whole entry, looked up): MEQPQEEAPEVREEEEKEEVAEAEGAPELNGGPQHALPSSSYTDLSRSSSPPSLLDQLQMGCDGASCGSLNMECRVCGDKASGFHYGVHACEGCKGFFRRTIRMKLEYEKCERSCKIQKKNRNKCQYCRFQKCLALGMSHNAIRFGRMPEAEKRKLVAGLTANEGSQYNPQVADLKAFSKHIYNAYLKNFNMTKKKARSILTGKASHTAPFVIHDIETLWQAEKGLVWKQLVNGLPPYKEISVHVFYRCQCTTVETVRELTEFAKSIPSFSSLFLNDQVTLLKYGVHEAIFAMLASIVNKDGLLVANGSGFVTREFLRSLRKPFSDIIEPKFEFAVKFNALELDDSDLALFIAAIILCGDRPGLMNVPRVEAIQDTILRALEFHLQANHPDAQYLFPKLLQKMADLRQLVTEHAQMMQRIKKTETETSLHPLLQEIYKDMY
Cytochrome P450 3A4 (Homo sapiens), sequence (P08684 whole entry, looked up): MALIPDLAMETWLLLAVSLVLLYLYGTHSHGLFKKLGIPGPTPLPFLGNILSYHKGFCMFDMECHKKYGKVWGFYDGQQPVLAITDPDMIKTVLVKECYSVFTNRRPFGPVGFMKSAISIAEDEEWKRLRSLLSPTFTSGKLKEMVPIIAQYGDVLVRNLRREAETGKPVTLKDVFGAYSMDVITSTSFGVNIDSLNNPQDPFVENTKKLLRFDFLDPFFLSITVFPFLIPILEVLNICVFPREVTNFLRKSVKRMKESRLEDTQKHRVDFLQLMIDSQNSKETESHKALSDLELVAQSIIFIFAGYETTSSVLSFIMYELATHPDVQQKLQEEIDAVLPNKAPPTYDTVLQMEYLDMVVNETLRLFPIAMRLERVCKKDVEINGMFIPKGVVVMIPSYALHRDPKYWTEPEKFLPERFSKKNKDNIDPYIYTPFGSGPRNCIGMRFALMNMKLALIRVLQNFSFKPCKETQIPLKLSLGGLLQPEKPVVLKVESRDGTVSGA
Nuclear receptor ROR-gamma (Homo sapiens), sequence (P51449 whole entry, looked up): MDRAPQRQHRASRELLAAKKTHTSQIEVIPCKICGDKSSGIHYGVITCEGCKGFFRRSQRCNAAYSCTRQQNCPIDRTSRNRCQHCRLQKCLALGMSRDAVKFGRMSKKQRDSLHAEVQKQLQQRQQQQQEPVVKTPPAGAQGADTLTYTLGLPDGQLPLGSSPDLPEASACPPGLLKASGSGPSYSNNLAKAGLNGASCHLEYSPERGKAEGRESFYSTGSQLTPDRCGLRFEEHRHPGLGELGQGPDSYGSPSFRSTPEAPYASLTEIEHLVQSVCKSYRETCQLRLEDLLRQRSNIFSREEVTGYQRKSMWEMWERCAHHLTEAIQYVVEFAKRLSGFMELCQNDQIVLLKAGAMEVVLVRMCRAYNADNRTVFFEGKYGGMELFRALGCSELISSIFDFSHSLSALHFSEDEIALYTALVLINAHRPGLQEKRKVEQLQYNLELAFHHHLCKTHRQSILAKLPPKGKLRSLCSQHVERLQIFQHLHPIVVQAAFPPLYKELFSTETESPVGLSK
Peroxisome proliferator-activated receptor gamma (Homo sapiens), sequence (P37231 whole entry, looked up): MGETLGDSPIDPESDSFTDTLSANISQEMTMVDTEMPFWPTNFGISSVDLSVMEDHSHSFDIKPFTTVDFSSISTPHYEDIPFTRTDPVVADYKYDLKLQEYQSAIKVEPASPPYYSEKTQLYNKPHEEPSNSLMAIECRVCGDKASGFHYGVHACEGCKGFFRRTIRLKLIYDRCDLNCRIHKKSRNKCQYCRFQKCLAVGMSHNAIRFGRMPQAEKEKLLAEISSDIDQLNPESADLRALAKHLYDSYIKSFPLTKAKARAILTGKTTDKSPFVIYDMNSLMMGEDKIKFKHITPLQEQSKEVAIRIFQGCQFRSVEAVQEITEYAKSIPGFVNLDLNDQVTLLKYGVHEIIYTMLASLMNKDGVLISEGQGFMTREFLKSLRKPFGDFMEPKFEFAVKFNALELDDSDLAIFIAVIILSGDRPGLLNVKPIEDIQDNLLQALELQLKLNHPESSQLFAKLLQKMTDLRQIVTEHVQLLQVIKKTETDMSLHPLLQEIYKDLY

Take `O=NN(CCO)CCO`: the Potency result in [1], in [2], in assay [3], in assay [4], in assay [5] and in [6] was “inactive” in each case. For the same compound, the Potency entry in assay [7], in [8], in [13] and in assay [14] was “inactive” each time. The result in assay [9], in [10] and in assay [16] was inactive. Further, the activity change % (negative = inhibition) in [11] is -10.8%. Besides, the activation in assay [12] is -2.59%. The max response in assay [15] is 3.2%.
As to `C[C@]12CC[C@H]3[C@@H](CCC4=CC(=O)CC[C@@]43C)[C@@H]1CC[C@@H]2O`, the Potency result in assay [17], in assay [2], in assay [3], in [4], in assay [5] and in [14] was “inactive” throughout. Besides, the activation is -9.17% in [18] and -0.245% in assay [12]. Moreover, the Potency in [8] is 7.08 µM (active); in assay [13], 26.6 µM (active). Besides, the compound was called inactive in assay [19], in assay [10] and in assay [16]. Besides, the activity change % (negative = inhibition) in assay [11] is 14.5%. Also, the max response in [15] is 3.05%.
Take `Clc1ccc2ccccc2c1`: the Potency result in [1], in assay [17], in assay [2], in assay [3], in assay [4] and in assay [5] was “inactive” in each case. Moreover, the Potency entry in assay [6], in [7], in assay [8], in assay [20], in assay [13] and in [14] was “inactive” throughout. For the same compound, the results for the activation in assay [18] and in assay [12] were -0.849% and 1.92%, respectively. In addition, the call in assay [19], in assay [9], in [10] and in assay [16] was inactive. In addition, in [11], the activity change % (negative = inhibition) is -12%. Moreover, the max response in assay [15] is 7.07%.
Consider `Nc1ccc(Br)cc1`, for which the Potency result in assay [17], in [2], in assay [3], in [4], in assay [5] and in assay [6] was “inactive” in each case. The Potency entry in assay [7], in assay [8], in assay [20], in [13] and in assay [14] was “inactive” in each case. In addition, the activation in assay [18] was -2.07%; in assay [12], -1.91%. The result in assay [19], in assay [10] and in [16] was inactive. Besides, the activity change % (negative = inhibition) in [11] is -8.18%. Further, the max response in assay [15] is -3.71%.
As for `CC(=O)[O-].CC(=O)[O-].O.O.O.[Pb+2]`, the Potency result in assay [1], in [17], in assay [2], in [3], in [4] and in assay [5] was “inactive” throughout. The Potency entry in assay [20] and in [14] was “inactive” throughout. Also, the compound was classed as inactive in [10]. For the same compound, the activity change % (negative = inhibition) in assay [11] is -0.227%.
With `C=CCOC(=O)c1ccccc1N`, the Potency result in assay [1], in assay [17], in assay [2], in [3], in assay [4] and in assay [5] was “inactive” each time. In addition, the Potency entry in assay [6], in assay [7], in assay [8], in assay [20], in assay [13] and in assay [14] was “inactive” throughout. Further, the activation in [18] was 3.1%. Also, the call in assay [19], in assay [9], in assay [10] and in [16] was inactive. In addition, the activity change % (negative = inhibition) in assay [11] is -21.1%. The max response in assay [15] is 4.98%.

(Values after PubChem BioAssay (NCATS).)
